# PubChem BioAssay AID540351 (The Scripps Research Institute Molecular Screening Center, 2011)
# A number with no mark means an inactive call. The rule behind the calls is not given here.
# Test system: Rolipram
# Assay: selectivity profiling over binding targets, CYP450 – biochemical, Ricerca HitProfilingScreen, selectivity assay for S1P3 agonist project, profiling panel (AID 540351)
# Conditions: Ricerca receptor/enzyme binding panel plus CYP450, at 30 µM, active compounds read high
compound,measurement,value
O=C(c1cc(C2CC2)on1)N(C1CCCCC1)C1CCCCC1,inhibition,18%
